GLP1R inv ag: inverse agonists of human GLP-1 receptor | HEK293 GLP-1R CRE-luciferase, luminescence, 24 h; GLP-1R form is constitutively active | Potency, µM (series often up to 38.3 µM), without a hit: top-dose activity change, negative = inhibition, actives largely listed as inhibitors | 410,000 tested, 1.6% active; note: % is set by controls: 0 for no effect and ±100 for the full control effect; nearly all actives have a fitted effect of over 55% in size
Target sequence (P43220 whole entry, looked up): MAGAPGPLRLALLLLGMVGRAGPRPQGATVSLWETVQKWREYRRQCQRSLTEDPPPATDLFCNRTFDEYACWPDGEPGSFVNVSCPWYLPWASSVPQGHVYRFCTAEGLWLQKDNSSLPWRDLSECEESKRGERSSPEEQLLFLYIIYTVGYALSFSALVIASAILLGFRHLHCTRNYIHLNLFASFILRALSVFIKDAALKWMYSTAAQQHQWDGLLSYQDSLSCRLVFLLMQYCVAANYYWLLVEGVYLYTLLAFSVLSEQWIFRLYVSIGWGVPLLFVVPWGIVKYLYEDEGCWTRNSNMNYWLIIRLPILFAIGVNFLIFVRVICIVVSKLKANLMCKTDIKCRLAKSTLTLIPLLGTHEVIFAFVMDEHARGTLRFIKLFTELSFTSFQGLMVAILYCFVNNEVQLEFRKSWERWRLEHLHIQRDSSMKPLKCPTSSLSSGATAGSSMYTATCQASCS
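Assay principle: reduced luminescence from a cAMP-responsive reporter in HEK293 cells co-expressing a constitutively active GLP-1R. Conditions: 24 hr compound incubation, 37 deg C, 5% CO2.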
HepG2 tox-1: kills HepG2 cells in TGF-b inhibitor counter-screen. Potency, µM (series often up to 46.1 µM), inactives show at the top dose activity change, negative = cytotoxicity, hits mostly cytotoxic. HepG2 CAGA-GFP viability, ATP luminescence, 18 h. AID 588856. 410,000 tested, 0.76% active
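CellTiter-Glo luminescence gave cytotoxicity after 18 hours at 37 degrees C. The cells were HepG2 CAGA-GFP in 1% FBS DMEM, stimulated with 500 pg/mL TGF-beta after compound addition. %Activity was normalised to no-cell wells (complete cell-killing) and DMSO (no toxicity), and curves were fitted and classified.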
ATXN viability: reduces viability in counter-screen for ATXN expression inhibitors | AID 651635 | 400,000 tested, 0.49% active | Potency, µM (series often up to 56.7 µM), most hits filed as cytotoxic | S2 cells (HEK-293 line with an ATXN2-luciferase reporter) viability, CellTiter-Fluor protease fluorescence, 24 h; note: nearly all actives have a fitted effect of over 40% in size
TGFb SMAD3 inh: TGF-b pathway inhibition. HepG2 CAGA-GFP TGF-b/SMAD3 reporter, GFP fluorescence, 18 h; TGF-beta stimulated, 500 pg/mL final. Potency, µM (top dose mostly 46.1 µM), for the others: at the top dose activity, negative = inhibition, usual class: inhibitors. 410,000 tested, 1.2% active. AID 588855; note: % is set by controls: 0 for no effect and ±100 for the full control effect; nearly all actives have a fitted effect of over 65% in size
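HEPG2 CAGA-GFP, 1000 cells/well; 2 h settle, 37 C; cpd via pin tool; TGF-b 500 pg/mL final; 18 h, 37 C; GFP imaging ex488/em500-530; %Activity normalised to -TGF-b and +DMSO controls; CRC fit, curve class.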
ATXN2 expr inh: inhibitors of ATXN2 expression; HEK-293 ATXN2-luciferase reporter, luminescence, 24 h; Potency, µM (doses to about 57 µM), for inactives: at the top dose activity change, negative = inhibition, actives largely listed as inhibitors; 360,000 tested, 0.72% active; AID 1745845; note: % is set by controls: 0 for no effect and ±100 for the full control effect; nearly all actives have a fitted effect of over 55% in size
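qHTS (up to 57 uM final) was run with 24 h compound exposure of reporter cells at 37 °C. Each well was multiplexed: SteadyGlo luminescence measured ATXN2-luciferase expression after a fluorogenic Gly-Phe-AFC viability readout (25 uM final).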
GLP-1R agonist: GLP-1 receptor (human) agonism | P43220 | HEK293 GLP-1R CRE-luciferase, luminescence, 4-6 h; cells express a hypersensitive GLP-1R form | Potency, µM (series often up to 45.6 µM), for inactives: top-dose activation, most hits filed as activators | 380,000 tested, 0.007% active | AID 624172; note: % of control where 0% means no effect
TGFb confirm: TGF-b pathway inhibition, cherry-pick retest. HepG2 CAGA-GFP TGF-b reporter, GFP fluorescence, 18 h; cells stimulated with TGF-beta, 500 pg/mL. 1,600 tested, 63% active. shares compounds with TGFb SMAD3 inh. Potency, µM (titrated, usually from 46.1 µM), without a hit: at the highest dose activity, negative = inhibition, actives largely listed as inhibitors. AID 720534; note: % is set by controls: 0 for no effect and ±100 for the full control effect; nearly all actives have a fitted effect of over 65% in size
HepG2 tox-2: HepG2 cytotoxicity, TGF-b inhibitor counterscreen. AID 720535. shares compounds with TGFb SMAD3 inh. Potency, µM (doses to about 46.1 µM), inactives show at the top dose activity, negative = cytotoxicity, usual class: inhibitors. HepG2 CAGA-GFP viability, ATP luminescence, 18 h; cells stimulated with TGF-beta, 500 pg/mL. 1,600 tested, 27% active; note: % is set by controls: 0 for no effect and ±100 for the full control effect; nearly all actives have a fitted effect of over 70% in size
CCL64 TGFb inh: TGF-b inhibition, CCL64 orthogonal assay; CCL64 CAGA-GFP reporter, TGF-b stimulated, GFP fluorescence, 18 h; 1,600 tested, 41% active; shares compounds with TGFb SMAD3 inh; Potency, µM (titrated, usually from 46.1 µM), for the others: at the top dose activity, negative = inhibition, actives largely listed as inhibitors; note: nearly all actives have a fitted effect of over 65% in size
TGFb COP inh: TGF-b inhibition validated with COP promoter; shares compounds with TGFb SMAD3 inh; HepG2 COP-GFP TGF-b reporter, GFP fluorescence, 18 h; cells stimulated by added recombinant TGF-beta; Potency, µM (top dose mostly 46.1 µM), inactives show top-dose activity, negative = inhibition, usual class: inhibitors; 1,600 tested, 3% active; AID 720537; note: nearly all actives have a fitted effect of over 70% in size
The depositor's hits bear a star; i = inactive; ? = inconclusive; . = no result given. Rows were chosen to be rich in hits. Some 3.7% of all compounds tested hit in one or more screens of this group. Calls come from the whole dose curve; as a rule, active = well fitted curve in the direction sought with a large enough effect; inconclusive = small, poorly fitted or top-dose-only effect, or another doubt; inactive = no such curve, though single readings can be large; an effect the other way counts as inactive or inconclusive. Potency is the fitted concentration of half-maximal effect.

SMILES	GLP1R inv ag	HepG2 tox-1	ATXN viability	TGFb SMAD3 inh	ATXN2 expr inh	GLP-1R agonist	TGFb confirm	HepG2 tox-2	CCL64 TGFb inh	TGFb COP inh
CSc1ccccc1C(=O)C1CCCN(Cc2ccccn2)C1 (configuration not stated)	-24%	-20%	i	-18%	-1%	-1%	.	.	.	.
CN(C)C(=O)CNC(=O)Cc1ccccc1	.	.	i	.	3%	?	.	.	.	.
O=[N+]([O-])c1ccc(N2CCOCC2)c2c1no[n+]2[O-]	?	-101%	.	3.2µM*	.	-19%	18µM*	13µM*	5.2µM*	?
O=c1[nH]c2ccccc2n1C1CCN(C(c2ccccc2OC(F)(F)F)c2nnnn2-c2ccc3c(c2)OCCO3)CC1 (configuration not stated)	?	-56%	.	8.9µM*	13µM*	-6%	?	?	8.2µM*	38%
Nc1nc(F)nc2c1ncn2[C@@H]1O[C@H](CO)[C@@H](O)[C@H]1O	2µM*	-37%	3.2µM*	0.79µM*	2.5µM*	2%	0.58µM*	0.46µM*	1.2µM*	25%
COc1ccc(-n2nnnc2C(c2ccccc2)N2CCC(n3c(=O)[nH]c4ccccc43)CC2)cc1 (configuration not stated)	?	-2%	?	8.9µM*	?	-7%	?	?	?	58%
Cc1c(C=O)c2ccccc2n1Cc1ccc(F)cc1	?	-31%	i	5.6µM*	-10%	1%	1.3µM*	1.6µM*	10%	-4%
CC(=O)O[C@@]12CO[C@H]1C[C@H](O)[C@@]1(C)C(=O)[C@H](O)C3=C(C)[C@@H](O)C[C@@](O)([C@@H](OC(=O)c4ccccc4)[C@@H]21)C3(C)C	.	.	.	.	-7%	.	.	.	.	.
CCCCN=C[C@]12CCC(O)CC1(O)CCC1[C@@H]2CC[C@]2(C)[C@H](C3C=CC(=O)O3)CCC12O (some centres not stated)	?	-68%	i	3.5µM*	?	-11%	?	1.2µM*	1.5µM*	41%
O=C(CCN1CC2CCC(CC2)C1)c1cccs1	12%	-25%	?	13µM*	-2%	1%	2.6µM*	21µM*	2.9µM*	?
Cc1ccc(-c2cc(-c3ccc(C)cc3)[n+](-c3ccc(C(=O)[O-])cc3)c(-c3ccc(C)cc3)c2)cc1	-1%	-28%	i	-13%	0%	0%	.	.	.	.

Screening results as filed in PubChem.
